Measured values: paper PMC7862700, “An all-to-all approach to the identification of sequence-specific readers for epigenetic DNA modifications on cytosine”

Assays:
Test in all cases: DAPPL (digital affinity profiling via proximity ligation, sequencing); 10 mM Tris-HCl pH 7.5, 50 mM NaCl, 1 mM DTT, 4% glycerol, room temperature, 30 min; GST-TFs on glutathione beads, 16-mer random dsDNA library, 0.1% formaldehyde crosslink after washing; high values mean tight binding
FLI1 = target: T1, FLI1 (Homo sapiens, UniProt Q01543 1-452); details: protein: recombinant; tags: N-terminal GST; dsDNA, one strand shown
T1 sequence: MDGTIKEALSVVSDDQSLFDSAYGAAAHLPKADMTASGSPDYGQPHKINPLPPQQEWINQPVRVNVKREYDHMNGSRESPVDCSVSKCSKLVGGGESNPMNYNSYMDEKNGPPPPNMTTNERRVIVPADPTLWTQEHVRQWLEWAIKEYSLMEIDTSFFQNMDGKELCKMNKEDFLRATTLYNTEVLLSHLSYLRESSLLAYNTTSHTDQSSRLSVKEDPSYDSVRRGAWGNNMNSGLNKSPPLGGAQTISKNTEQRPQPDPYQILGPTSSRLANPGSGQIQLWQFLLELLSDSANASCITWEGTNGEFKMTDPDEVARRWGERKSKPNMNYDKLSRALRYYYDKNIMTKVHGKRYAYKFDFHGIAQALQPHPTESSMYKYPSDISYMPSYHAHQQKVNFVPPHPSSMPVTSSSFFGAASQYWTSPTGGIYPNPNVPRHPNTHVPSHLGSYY
Method in brief: (§1)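 In yeast, human transcription factors were expressed with a GST fusion, then pulled down on glutathione beads and given DNA barcodes. Pooled with a tag-only sample, they were exposed to 200 nmole of a 16-mer random double-stranded DNA library (Tris/NaCl/DTT/glycerol buffer, room temperature, 30 min), washed, crosslinked with 0.1% formaldehyde, proximity-ligated using BsaI/T4 ligase for 1 h at 37 °C, PCR-amplified and read on an Illumina NextSeq500. Each hexamer's frequency of reads for a factor, divided by the matching frequency for the tag-only sample, gives the binding signal.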

ELK1 = target: T2, ELK1 (Homo sapiens, UniProt P19419 1-428); details: protein: recombinant; tags: N-terminal GST; dsDNA, one strand shown
T2 sequence: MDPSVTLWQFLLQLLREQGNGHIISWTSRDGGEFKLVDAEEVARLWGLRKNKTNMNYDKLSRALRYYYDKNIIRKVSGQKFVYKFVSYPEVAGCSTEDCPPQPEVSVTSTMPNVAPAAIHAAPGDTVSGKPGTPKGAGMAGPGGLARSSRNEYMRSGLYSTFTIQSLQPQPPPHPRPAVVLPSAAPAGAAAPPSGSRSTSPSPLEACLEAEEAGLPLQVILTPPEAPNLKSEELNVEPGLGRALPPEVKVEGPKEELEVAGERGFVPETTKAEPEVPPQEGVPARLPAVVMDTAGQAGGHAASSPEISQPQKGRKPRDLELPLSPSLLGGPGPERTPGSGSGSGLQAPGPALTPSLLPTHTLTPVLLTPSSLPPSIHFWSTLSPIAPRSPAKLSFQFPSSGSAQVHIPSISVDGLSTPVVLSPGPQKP
Method in brief: as §1

GABPA = target: T3, GABPA (Homo sapiens, UniProt Q06546 1-454); details: protein: recombinant; tags: N-terminal GST; dsDNA, one strand shown
T3 sequence: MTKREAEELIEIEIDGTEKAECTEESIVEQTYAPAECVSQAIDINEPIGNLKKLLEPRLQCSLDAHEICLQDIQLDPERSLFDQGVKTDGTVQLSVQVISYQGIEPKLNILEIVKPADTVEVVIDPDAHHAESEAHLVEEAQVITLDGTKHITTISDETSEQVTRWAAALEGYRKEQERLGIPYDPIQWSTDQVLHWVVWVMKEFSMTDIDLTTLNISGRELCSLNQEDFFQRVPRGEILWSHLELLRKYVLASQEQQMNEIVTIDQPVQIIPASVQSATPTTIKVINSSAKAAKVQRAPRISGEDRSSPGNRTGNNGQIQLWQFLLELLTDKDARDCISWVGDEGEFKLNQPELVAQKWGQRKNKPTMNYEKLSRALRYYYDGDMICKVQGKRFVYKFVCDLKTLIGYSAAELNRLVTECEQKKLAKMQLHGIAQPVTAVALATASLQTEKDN
Method in brief: as §1

ERG = target: T4, ERG (Homo sapiens, UniProt P11308 1-479); details: protein: recombinant; tags: N-terminal GST; dsDNA, one strand shown
T4 sequence: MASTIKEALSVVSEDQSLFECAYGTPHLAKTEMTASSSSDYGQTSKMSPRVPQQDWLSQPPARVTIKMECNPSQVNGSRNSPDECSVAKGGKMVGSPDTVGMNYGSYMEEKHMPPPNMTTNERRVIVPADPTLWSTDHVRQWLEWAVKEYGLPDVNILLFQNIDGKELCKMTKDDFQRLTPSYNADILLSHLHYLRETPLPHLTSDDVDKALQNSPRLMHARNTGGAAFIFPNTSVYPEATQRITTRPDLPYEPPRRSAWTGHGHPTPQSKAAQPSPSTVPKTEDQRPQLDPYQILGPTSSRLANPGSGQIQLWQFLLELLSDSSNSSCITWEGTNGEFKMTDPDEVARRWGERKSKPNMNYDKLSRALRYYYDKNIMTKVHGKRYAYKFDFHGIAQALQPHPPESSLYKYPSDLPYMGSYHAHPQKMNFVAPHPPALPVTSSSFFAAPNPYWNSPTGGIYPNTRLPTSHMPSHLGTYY
Method in brief: as §1

ELF1 = ELF1 (Homo sapiens, UniProt P32519 1-619); details: protein: recombinant; tags: N-terminal GST; dsDNA, one strand shown
Method in brief: as §1

EHF = target: T5, EHF (Homo sapiens, UniProt Q9NZC4 1-300); details: protein: recombinant; tags: N-terminal GST; dsDNA, one strand shown
T5 sequence: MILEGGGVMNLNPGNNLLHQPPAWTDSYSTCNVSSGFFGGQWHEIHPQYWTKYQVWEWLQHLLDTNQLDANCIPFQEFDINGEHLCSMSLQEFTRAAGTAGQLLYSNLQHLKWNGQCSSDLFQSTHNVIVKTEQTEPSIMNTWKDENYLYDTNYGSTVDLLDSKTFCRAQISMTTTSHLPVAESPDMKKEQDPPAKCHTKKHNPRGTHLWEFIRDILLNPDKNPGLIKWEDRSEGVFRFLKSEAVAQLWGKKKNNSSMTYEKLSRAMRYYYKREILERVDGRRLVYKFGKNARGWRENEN
Method in brief: as §1

SPI1 = SPI1 (Homo sapiens, UniProt P17947 1-270); details: protein: recombinant; tags: N-terminal GST; dsDNA, one strand shown
Method in brief: as §1

SPIB = SPIB (Homo sapiens, UniProt Q01892 1-262); details: protein: recombinant; tags: N-terminal GST; dsDNA, one strand shown
Method in brief: as §1

ELK3 = target: T6, ELK3 (Homo sapiens, UniProt P41970 1-407); details: protein: recombinant; tags: N-terminal GST; dsDNA, one strand shown
T6 sequence: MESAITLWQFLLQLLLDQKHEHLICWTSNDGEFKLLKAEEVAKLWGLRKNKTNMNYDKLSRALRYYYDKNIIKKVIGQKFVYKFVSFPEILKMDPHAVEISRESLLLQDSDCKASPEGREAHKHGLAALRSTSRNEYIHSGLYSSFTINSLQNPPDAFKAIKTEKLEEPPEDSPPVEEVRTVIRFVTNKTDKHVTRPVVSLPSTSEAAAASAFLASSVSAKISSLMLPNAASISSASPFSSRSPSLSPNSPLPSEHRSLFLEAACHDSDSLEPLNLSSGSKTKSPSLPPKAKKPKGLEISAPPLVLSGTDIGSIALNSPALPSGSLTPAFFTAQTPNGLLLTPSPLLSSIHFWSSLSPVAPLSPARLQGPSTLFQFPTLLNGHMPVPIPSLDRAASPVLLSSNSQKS
Method in brief: as §1

FEV = target: T7, FEV (Homo sapiens, UniProt Q99581 1-238); details: protein: recombinant; tags: N-terminal GST; dsDNA, one strand shown
T7 sequence: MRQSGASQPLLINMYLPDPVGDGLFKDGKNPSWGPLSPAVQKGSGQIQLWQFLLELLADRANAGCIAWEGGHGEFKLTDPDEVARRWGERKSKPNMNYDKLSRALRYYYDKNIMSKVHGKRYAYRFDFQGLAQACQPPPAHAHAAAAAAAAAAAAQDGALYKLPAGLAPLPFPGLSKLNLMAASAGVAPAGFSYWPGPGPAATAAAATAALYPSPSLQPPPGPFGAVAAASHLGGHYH
Method in brief: as §1

ETV5 = ETV5 (Homo sapiens, UniProt P41161 1-510); details: protein: recombinant; tags: N-terminal GST; dsDNA, one strand shown
Method in brief: as §1

HSF1 = HSF1 (Homo sapiens, UniProt Q00613 1-529); details: protein: recombinant; tags: N-terminal GST; chain copies: 3; dsDNA, one strand shown
Method in brief: as §1

SPIC = target: T8, SPIC (Homo sapiens, UniProt Q8N5J4 1-248); details: protein: recombinant; tags: N-terminal GST; dsDNA, one strand shown
T8 sequence: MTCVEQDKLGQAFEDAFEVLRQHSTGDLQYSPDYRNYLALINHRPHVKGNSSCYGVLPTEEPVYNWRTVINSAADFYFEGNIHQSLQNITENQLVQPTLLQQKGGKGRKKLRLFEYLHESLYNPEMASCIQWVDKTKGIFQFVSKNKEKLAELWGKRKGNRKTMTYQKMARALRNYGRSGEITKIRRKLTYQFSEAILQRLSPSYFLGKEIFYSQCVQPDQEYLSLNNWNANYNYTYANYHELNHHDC
Method in brief: as §1

ELF4 = ELF4 (Homo sapiens, UniProt Q99607 1-663); details: protein: recombinant; tags: N-terminal GST; dsDNA, one strand shown
Method in brief: as §1

ELK4 = target: T9, ELK4 (Homo sapiens, UniProt P28324-2 1-405); details: protein: recombinant; tags: N-terminal GST; dsDNA, one strand shown
T9 sequence: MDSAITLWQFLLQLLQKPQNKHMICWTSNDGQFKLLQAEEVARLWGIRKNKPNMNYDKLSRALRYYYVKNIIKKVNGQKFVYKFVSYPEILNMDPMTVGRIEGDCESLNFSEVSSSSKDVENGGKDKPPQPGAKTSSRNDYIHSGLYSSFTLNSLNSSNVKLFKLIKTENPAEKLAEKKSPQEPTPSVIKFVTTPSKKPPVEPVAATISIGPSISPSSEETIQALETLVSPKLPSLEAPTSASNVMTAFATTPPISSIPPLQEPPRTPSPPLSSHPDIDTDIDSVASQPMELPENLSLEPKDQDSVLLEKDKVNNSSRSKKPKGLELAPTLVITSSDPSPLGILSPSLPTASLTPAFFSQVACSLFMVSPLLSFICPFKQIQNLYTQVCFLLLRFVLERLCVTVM
Method in brief: as §1

ETV2 = target: T10, ETV2 (Homo sapiens, UniProt O00321 1-342); details: protein: recombinant; tags: N-terminal GST; dsDNA, one strand shown
T10 sequence: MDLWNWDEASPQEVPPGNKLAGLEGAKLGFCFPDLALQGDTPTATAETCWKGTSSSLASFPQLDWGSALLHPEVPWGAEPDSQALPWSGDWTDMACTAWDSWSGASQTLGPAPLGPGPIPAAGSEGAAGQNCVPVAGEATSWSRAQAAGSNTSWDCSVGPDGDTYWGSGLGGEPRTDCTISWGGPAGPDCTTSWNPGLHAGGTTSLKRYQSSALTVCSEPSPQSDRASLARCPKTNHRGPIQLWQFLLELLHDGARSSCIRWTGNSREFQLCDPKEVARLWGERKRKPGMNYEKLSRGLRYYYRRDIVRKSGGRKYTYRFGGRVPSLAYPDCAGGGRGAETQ
Method in brief: as §1

ELF3 = target: T11, ELF3 (Homo sapiens, UniProt P78545 1-371); details: protein: recombinant; tags: N-terminal GST; dsDNA, one strand shown
T11 sequence: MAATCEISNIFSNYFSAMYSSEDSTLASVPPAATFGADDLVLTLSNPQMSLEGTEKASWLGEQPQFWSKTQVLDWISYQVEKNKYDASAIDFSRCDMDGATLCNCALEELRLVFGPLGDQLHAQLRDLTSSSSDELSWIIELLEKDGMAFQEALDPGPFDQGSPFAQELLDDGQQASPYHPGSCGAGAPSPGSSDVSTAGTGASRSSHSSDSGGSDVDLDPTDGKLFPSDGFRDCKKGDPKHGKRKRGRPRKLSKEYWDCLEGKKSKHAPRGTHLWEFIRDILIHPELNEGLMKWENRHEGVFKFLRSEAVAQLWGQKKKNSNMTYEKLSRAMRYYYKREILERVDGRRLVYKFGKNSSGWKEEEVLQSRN
Method in brief: as §1

ETV1 = ETV1 (Homo sapiens, UniProt P50549 1-477); details: protein: recombinant; tags: N-terminal GST; dsDNA, one strand shown
Method in brief: as §1

Sequence of SPIB (Q01892 whole entry): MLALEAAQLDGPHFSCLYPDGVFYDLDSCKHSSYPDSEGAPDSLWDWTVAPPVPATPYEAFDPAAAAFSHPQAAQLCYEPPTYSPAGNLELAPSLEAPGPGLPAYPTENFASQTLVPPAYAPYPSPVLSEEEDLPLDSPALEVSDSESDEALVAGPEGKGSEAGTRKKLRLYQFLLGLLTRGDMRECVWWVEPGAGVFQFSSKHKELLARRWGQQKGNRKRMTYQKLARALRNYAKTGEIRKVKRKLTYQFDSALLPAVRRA
Sequence of ELF1 (P32519 whole entry): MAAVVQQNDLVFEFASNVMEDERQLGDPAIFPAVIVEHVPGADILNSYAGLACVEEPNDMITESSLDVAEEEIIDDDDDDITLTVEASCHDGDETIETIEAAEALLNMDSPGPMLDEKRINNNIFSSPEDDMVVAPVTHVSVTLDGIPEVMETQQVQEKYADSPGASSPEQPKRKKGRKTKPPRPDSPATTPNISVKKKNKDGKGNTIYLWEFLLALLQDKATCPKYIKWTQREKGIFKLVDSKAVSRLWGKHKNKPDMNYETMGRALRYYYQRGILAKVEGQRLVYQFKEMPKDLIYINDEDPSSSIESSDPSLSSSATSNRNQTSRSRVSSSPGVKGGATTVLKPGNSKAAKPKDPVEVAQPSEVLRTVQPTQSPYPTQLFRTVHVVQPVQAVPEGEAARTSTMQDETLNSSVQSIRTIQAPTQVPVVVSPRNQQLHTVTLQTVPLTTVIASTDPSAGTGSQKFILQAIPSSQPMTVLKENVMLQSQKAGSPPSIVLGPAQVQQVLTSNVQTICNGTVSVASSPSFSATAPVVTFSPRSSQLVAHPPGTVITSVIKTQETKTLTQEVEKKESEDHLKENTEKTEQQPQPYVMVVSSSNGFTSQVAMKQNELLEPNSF
Sequence of HSF1 (Q00613 whole entry): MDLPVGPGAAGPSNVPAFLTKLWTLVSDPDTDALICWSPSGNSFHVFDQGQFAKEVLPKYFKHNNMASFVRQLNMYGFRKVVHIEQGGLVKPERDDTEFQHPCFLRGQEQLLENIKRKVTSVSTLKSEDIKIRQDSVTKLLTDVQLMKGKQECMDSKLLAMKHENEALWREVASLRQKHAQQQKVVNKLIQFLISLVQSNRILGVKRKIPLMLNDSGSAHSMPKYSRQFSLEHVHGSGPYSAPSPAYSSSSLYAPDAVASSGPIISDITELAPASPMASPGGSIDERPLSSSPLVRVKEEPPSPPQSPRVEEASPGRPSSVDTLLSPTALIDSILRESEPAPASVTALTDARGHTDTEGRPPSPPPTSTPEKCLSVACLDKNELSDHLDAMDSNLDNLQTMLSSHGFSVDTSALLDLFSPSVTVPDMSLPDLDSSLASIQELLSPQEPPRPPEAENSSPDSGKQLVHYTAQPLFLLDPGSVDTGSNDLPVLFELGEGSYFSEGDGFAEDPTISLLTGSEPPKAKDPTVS
Sequence of ETV5 (P41161 whole entry): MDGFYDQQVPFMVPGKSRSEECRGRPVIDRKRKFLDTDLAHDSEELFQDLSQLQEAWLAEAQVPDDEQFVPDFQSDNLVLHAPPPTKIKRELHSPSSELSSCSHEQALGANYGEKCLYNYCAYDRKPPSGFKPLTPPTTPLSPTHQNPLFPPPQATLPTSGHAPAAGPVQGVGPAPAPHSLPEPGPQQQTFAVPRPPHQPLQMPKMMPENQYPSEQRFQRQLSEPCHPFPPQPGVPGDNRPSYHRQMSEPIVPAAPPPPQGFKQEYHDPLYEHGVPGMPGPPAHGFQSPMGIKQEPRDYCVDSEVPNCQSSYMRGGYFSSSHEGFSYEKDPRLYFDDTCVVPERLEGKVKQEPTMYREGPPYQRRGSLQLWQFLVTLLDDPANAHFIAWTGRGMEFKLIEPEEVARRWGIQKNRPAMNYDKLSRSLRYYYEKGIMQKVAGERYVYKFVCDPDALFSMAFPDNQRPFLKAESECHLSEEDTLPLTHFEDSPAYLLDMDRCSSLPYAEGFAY
Sequence of ETV1 (P50549 whole entry): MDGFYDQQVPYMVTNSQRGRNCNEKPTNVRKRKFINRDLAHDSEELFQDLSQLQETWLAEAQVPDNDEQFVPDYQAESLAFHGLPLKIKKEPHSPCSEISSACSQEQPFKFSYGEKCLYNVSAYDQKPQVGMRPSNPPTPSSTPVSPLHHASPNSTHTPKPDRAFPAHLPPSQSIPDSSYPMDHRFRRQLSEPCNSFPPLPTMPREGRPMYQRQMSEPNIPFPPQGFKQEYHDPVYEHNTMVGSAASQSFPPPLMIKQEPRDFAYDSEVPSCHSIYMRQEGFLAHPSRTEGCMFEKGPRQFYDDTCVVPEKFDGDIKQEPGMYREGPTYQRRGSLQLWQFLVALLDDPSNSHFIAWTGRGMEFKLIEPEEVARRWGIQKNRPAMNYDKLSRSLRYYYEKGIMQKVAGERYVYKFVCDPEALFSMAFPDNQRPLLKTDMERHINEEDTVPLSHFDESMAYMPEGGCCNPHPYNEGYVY
Sequence of ELF4 (Q99607 whole entry): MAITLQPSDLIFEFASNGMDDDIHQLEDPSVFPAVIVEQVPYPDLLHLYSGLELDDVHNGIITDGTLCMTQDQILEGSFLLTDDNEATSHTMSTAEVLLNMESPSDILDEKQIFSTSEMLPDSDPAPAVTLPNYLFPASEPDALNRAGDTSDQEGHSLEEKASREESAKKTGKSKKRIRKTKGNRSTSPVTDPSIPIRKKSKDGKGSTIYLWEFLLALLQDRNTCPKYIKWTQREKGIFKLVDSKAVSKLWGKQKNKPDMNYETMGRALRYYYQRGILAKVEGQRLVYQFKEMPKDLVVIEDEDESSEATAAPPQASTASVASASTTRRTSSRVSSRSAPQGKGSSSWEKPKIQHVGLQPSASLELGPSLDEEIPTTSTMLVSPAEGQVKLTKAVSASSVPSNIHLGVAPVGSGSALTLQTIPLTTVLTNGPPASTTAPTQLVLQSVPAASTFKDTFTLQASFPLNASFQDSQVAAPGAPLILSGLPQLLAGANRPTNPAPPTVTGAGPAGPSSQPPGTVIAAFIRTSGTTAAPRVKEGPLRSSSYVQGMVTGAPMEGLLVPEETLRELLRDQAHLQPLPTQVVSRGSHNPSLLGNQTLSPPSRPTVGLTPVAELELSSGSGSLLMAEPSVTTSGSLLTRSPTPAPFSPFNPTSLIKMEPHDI

Q: Which results are given for AACAAG?
A: binding signal (FLI1): 1.08 fold enrichment (6-mer frequency, TF over GST control); binding signal (ELK1): 1.08 fold enrichment (6-mer frequency, TF over GST control); binding signal (GABPA): 1.15 fold enrichment (6-mer frequency, TF over GST control); binding signal (ERG): 1.14 fold enrichment (6-mer frequency, TF over GST control); binding signal (ELF1): 1.13 fold enrichment (6-mer frequency, TF over GST control); binding signal (EHF): 1.17 fold enrichment (6-mer frequency, TF over GST control); binding signal (SPI1): 1.04 fold enrichment (6-mer frequency, TF over GST control); binding signal (SPIB): 1.06 fold enrichment (6-mer frequency, TF over GST control); binding signal (ELK3): 1.22 fold enrichment (6-mer frequency, TF over GST control); binding signal (FEV): 1.03 fold enrichment (6-mer frequency, TF over GST control); binding signal (ETV5): 1.14 fold enrichment (6-mer frequency, TF over GST control); binding signal (HSF1): 1.03 fold enrichment (6-mer frequency, TF over GST control); binding signal (SPIC): 1.15 fold enrichment (6-mer frequency, TF over GST control); binding signal (ELF4): 1.17 fold enrichment (6-mer frequency, TF over GST control); binding signal (ELK4): 1.01 fold enrichment (6-mer frequency, TF over GST control); binding signal (ETV2): 1 fold enrichment (6-mer frequency, TF over GST control); binding signal (ELF3): 1.26 fold enrichment (6-mer frequency, TF over GST control); binding signal (ETV1): 1.13 fold enrichment (6-mer frequency, TF over GST control)
